# Results taken from PubChem BioAssay (NCI).
# Several values for one entry are separate records, joined by “and”; a condition that tells them apart may be missing. Identical values can stand only once. The panel holds about 83,000 compounds, 20% with a hit somewhere; the sample as a whole holds those more often.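 For each line, cells grew in 96-well plates with the test compound present at a single concentration for 48 hours.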 Unmarked numbers belong to inactive results. Activity calls are given as the source filed them. How the source made its calls: active means growth percent below 10; inactive means the rest.
# Experiments:
# Assay in all cases: NCI-60 one-dose screen, 48 h (100 = growth as untreated, 0 = no growth, -100 = all killed)
# Settings in all cases: 10 µM unless noted
# HCT-15 colon = tested on: HCT-15 colon
# HT29 colon = tested on: HT29 colon
# SNB-75 CNS = tested on: SNB-75 CNS
# SNB-19 CNS = tested on: SNB-19 CNS
# U251 CNS = tested on: U251 CNS
# PC-3 prostate = tested on: PC-3 prostate
# SK-MEL-5 melanoma = tested on: SK-MEL-5 melanoma
# UACC-62 melanoma = tested on: UACC-62 melanoma
# LOX IMVI melanoma = tested on: LOX IMVI melanoma
# SK-MEL-28 melanoma = tested on: SK-MEL-28 melanoma
# SK-MEL-2 melanoma = tested on: SK-MEL-2 melanoma
# EKVX NSCLC = tested on: EKVX NSCLC
# SN12C renal = tested on: SN12C renal
# UO-31 renal = tested on: UO-31 renal
# TK-10 renal = tested on: TK-10 renal
# ACHN renal = tested on: ACHN renal
# CAKI-1 renal = tested on: CAKI-1 renal
# A498 renal = tested on: A498 renal
# CCRF-CEM leukemia = tested on: CCRF-CEM leukemia
# MOLT-4 leukemia = tested on: MOLT-4 leukemia
Structure (SMILES),growth (HCT-15 colon),growth (HT29 colon),growth (SNB-75 CNS),growth (SNB-19 CNS),growth (U251 CNS),growth (PC-3 prostate),growth (SK-MEL-5 melanoma),growth (UACC-62 melanoma),growth (LOX IMVI melanoma),growth (SK-MEL-28 melanoma),growth (SK-MEL-2 melanoma),growth (EKVX NSCLC) [%],growth (SN12C renal),growth (UO-31 renal),growth (TK-10 renal),growth (ACHN renal),growth (CAKI-1 renal),growth (A498 renal),growth (CCRF-CEM leukemia),growth (MOLT-4 leukemia)
O=c1cc(N/N=C/c2ccc(F)cc2)c2cc(Cl)ccc2[nH]1,83.4%,88.4%,131%,91.1%,94.4%,-43% (active),11.6%,80.4%,95.6%,90%,77.2%,74.2,92.3%,79%,91.5%,91.1%,99%,90.5%,-13.2% (active),-15.8% (active)
COc1ccc(N2CCN(S(=O)(=O)c3oc(-c4ccccc4)nc3C#N)CC2)cc1,9.51% (active),50.6%,93.4%,92.2%,88.2%,92%,81.2%,85.5%,4.64% (active),98.6%,72.4%,118,68.9%,85.9%,71.6%,79.2%,107%,128%,4.32% (active),3.95% (active)
Clc1ccc2c(NCCN3CCN(c4ccnc(N5CCCC5)n4)CC3)ccnc2c1,0.29% (active),6.82% (active),90.7%,53.7%,6.81% (active),58.6%,-16.8% (active),-29.5% (active),-70.1% (active),-17.6% (active),92.4%,63,57.2%,25.8%,52.5%,55.6%,27.7%,51.5%,51.1%,47.2%
CC[C@@H]1NC(=O)[C@H]([C@H](O)[C@H](C)C/C=C/c2ccc(CN3C(=O)C(C)=C(C)C3=O)cc2)N(C)C(=O)[C@H](C(C)C)N(C)C(=O)[C@H](CC(C)C)N(C)C(=O)[C@H](CC(C)C)N(C)C(=O)[C@@H](C)NC(=O)[C@H](C)NC(=O)[C@H](CC(C)C)N(C)C(=O)[C@H](C(C)C)NC(=O)[C@H](CC(C)C)N(C)C(=O)CN(C)C1=O,67.8%,64.9%,72.8%,76.1%,71.2%,39.8%,60.5%,73.3%,68.6%,82.3%,81%,49.1,83.9%,57.3%,75%,74.7%,86.3%,54.2%,63.6%,62.4%
COc1ccc(-c2nc(Cl)c3c(C)nn(-c4ccc(F)cc4)c3n2)cc1,110%,98.3%,104%,99.7%,96.5%,89.6%,100%,100%,101%,110%,91.9%,111,99%,97.3%,98%,106%,107%,101%,102%,103%
C/C(=C(\c1ccc(OCCN2CCOCC2)cc1)c1ccc(OC(=O)C2CCCCC2)cc1)c1ccc(Cl)cc1,97.7%,76.3%,109%,100%,99.5%,68.2%,91.6%,87.9%,102%,99.1%,92.6%,94.1,94.7%,81.8%,96.4%,104%,77.9%,92.6%,-24.6% (active),91.1%
CCCCCCCC/C=C\CCCCCCCCOc1ccccc1CC(=O)NCC[N+]1(C)CCOCC1,92.5%,44.9%,47.7%,32.8%,12.3%,21.7%,89.3%,68%,71.8%,93.8%,90.3%,92.1,60.5%,96.2%,8.83% (active),85.5%,71.6%,95.2%,67.5%,83.7%
ON=C1CCCCCCCC1,105%,104% and 110%,101% and 80.7%,106% and 104%,107% and 110%,95.3% and 104%,106%,103% and 110%,95.4% and 102%,105% and 113%,94.9% and 100%,108,97.2% and 102%,79.9% and 85.4%,100%,98.6% and 105%,105% and 99.8%,102% and 105%,107% and 101%,101% and 96.2%
CCOc1nc(-c2ccccc2)cc2c(O)c(C(=O)N/N=C/c3ccc(N(C)C)cc3)[nH]c(=O)c12,117%,145%,124%,133%,94.7%,88.9%,105%,98.2%,97.8%,98.5%,78.8%,97.5,103%,88.2%,126%,102%,108%,97.3%,98.1%,95.1%
COc1ccc(Nc2ncnc3ccc(-c4cncc(NS(C)(=O)=O)c4)cc23)cc1Cl,63.3%,23.1%,26.7%,42.2%,12%,30%,-60.5% (active),31.8%,15.7%,42.4%,-4.48% (active),67.3,38%,50.1%,18.2%,80.4%,79.8%,7.85% (active),6.14% (active),-27.6% (active)
COc1ccc2c(c1)c(-c1nc(-c3c[nH]c4c(Cl)nccc34)cs1)cn2C,64.3%,84%,82.9%,105%,86.5%,72.6%,45.4%,87.8%,80%,105%,108%,34.8,95.9%,90.8%,35.7%,85.4%,98.7%,94.7%,93.7%,85%
CCN1C(=O)N(c2ccccc2)C2NC(=S)N(/N=C/C=C/c3ccccc3)C21 (stereo not given),12.6%,4.84% (active),35.5%,22.6%,13.9%,14%,3.14% (active),20%,14.8%,60.1%,16.8%,23.2,19.8%,35.5%,50.1%,21.7%,29.6%,6.81% (active),3.8% (active),8.35% (active)
CCN(CC)CCOc1ccccc1C,107%,101%,98.6%,104%,108%,97.3%,102%,101%,104%,98.3%,101%,112,98.7%,95%,107%,101%,102%,106%,102%,103%
